Laboratory results as given in PubChem BioAssay AID1117319 (Southern Research Institute, 2015).
Screen size: about 260,000 compounds; about 1,500 (0.58%) were called active. Another 5% or so got no clear call; they are omitted.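 How the source made its calls: active means inhibition above a set limit at one or more doses, reproduced on every date tested; inconclusive means results disagree between test dates, or hit never tested in dose response; inactive means the rest.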 A selection follows. Measured potencies and affinities stand elsewhere.

molecular target: Virion infectivity factor (Human immunodeficiency virus type 1 group M subtype B (isolate BH10)) + Virion infectivity factor (Human immunodeficiency virus type 1 group M subtype B (isolate BRU/LAI)) + Virion infectivity factor (Human immunodeficiency virus type 1 group M subtype B (isolate PCV12)) + Virion infectivity factor (Human immunodeficiency virus type 1 group M subtype B (isolate HXB2)) + DNA dC->dU-editing enzyme APOBEC-3G (Homo sapiens) (UniProt P69720+P69721+P69722+P69723+Q9HC16); test: HIV-1 Vif–A3G interaction blockers – biochemical, TR-FRET, GST-Vif 1-94, biotin-A3G peptide, dose response retest, primary screen (AID 1117319); conditions: TR-FRET GST-Vif / biotin-A3G peptide binding; stronger effect = higher value;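 further: Vif residues 1-94 fused to GST binding biotinylated APOBEC3G peptide 110-148; 0% = full assay without inhibitor and 100% = GST in place of GST-Vif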

inhibition, inactive:
O=C(Cc1c(F)cccc1Cl)N1CCN(S(=O)(=O)c2cccc(F)c2)CC1 -1.72%
O=C(C1CCCCC1)N1CCc2ccccc21 3.73%
O=C(O)C1CC=CCC1C(=O)N1CCc2ccccc21 (configuration not stated) 23.4%
CCN(CC)S(=O)(=O)c1ccc(OCC(=O)NC(=O)Cc2ccccc2)c([N+](=O)[O-])c1 1.51%
C=C(c1ccc(OC)cc1)c1ccc(OC)cc1 13.2%
O=C(c1ccccc1)c1ccc(OCCO)cc1 -4%
CC1(C)CC(=O)C(C=NCCCN2CCOCC2)=C(O)C1 -5.25%
CCc1cc2ccc(OC)cc2nc1SCC(=O)NNC(=O)c1ccco1 -10%
Cc1ccc(NC(=S)N(CCCN2CCOCC2)Cc2ccco2)cc1C -0.03%
CN(C)c1ccc(/C=C2\C(=N)N3C(=NC2=O)Sc2cc(S(C)(=O)=O)ccc23)cc1 -44.5%
COc1ccc(/C=C2/C(=N)N3C(=NC2=O)Sc2cc(S(C)(=O)=O)ccc23)cc1OC -1.27%
O=C(NCc1nnc(SCC(=O)N2CCc3ccccc32)o1)c1ccco1 1.79%
Cc1cccc(NCC(=O)N/N=C\c2c[nH]c3ccccc23)c1 21.4%
Cc1nc(N)sc1C(=O)N/N=C/c1cccnc1 3.64%
O=C(CSc1nnnn1-c1ccccc1)Nc1ncc2c(n1)CC(c1ccccc1)CC2=O (configuration not stated) 2.52%
Cc1cccc(Nc2ncc3c(n2)CC(c2ccco2)CC3=O)c1 (configuration not stated) 3.03%
CCC(=O)Nc1ncc2c(n1)CC(c1ccco1)CC2=O (configuration not stated) 31.8%
Cc1ccc(Nc2ncc3c(n2)CC(c2ccco2)CC3=O)c(C)c1 (configuration not stated) 18.1%
CC(C(=O)NC1=NCCS1)(C(F)(F)F)C(F)(F)F -4.2%
COc1ccc(CCNC(=O)CCCc2ccccc2)cc1OC 1%
Cc1ccc(C)c(OCC(=O)Nn2c(C)nc3ccccc3c2=O)c1 -5.76%
C=CCn1c(C)c(C(C)=O)c(N2CCOCC2)nc1=S 5.16%
C=CCn1c(C)c(C(C)=O)c(N2CCCC2)nc1=S 1.72%
O=C(NCC1CCCO1)c1ccc2nc(N3CCCCC3)sc2c1 (configuration not stated) 1.36%
CC(Oc1ccc(Br)cc1)C(=O)Nc1ccncc1 (configuration not stated) -0.96%
O=C(NNc1nc2c(F)cccc2s1)c1cc(=O)c2ccccc2o1 21.6%
COc1ccc(CNC(=O)c2cc(=O)c3ccccc3o2)cc1 4.03%
O=S(=O)(c1cccc(F)c1)N1CCN(C(=S)NCc2ccccc2)CC1 -4.04%
O=C(OCc1csc(-c2ccccc2)n1)c1ccc(O)cc1 -8.63%
O=C1c2ccccc2C(=O)N1CCCON1C(=O)c2ccccc2C1=O -6.06%
O=C1c2ccccc2C(=O)N1CCCCON1C(=O)c2ccccc2C1=O -9.96%
CCC(C)NC(=O)C(Cc1ccccc1)NS(=O)(=O)c1ccc2c(c1)CCC(=O)N2 (configuration not stated) -0.93%
CC(C)=CC(=O)NCc1c(Cl)cccc1-n1cccc1 -7.14%
CCC(=O)NCc1c(Cl)cccc1-n1cccc1 -0.31%
CC(C)(C)c1cc(CCC(=O)N2CCNCC2)c(C(C)(C)C)cc1O -5.87%
O=C(c1cccc(-n2cccc2)c1)N1CCN(S(=O)(=O)c2ccccc2Br)CC1 -0.78%
Cc1ccc(S(=O)(=O)N2CCN(C(=O)c3cccc(-n4cccc4)c3)CC2)cc1 13.6%
CCc1cccc2c(SCC(=O)NCC3CCCO3)nc(-c3ccc(F)cc3)nc12 (configuration not stated) -2.63%
O=C(NCCn1cc(SCc2ccccc2F)c2ccccc21)c1c(F)cccc1F 23.7%
CCN(CC)c1ccc(/C=N/N2C(=O)c3ccccc3C2=O)cc1 0.19%
CSc1ccc(/C=N/n2c(C)cc(C)cc2=O)cc1 -2.42%
CC(C(=O)OCC(=O)N(C)C1(C#N)CCCCC1)N1C(=O)c2ccccc2C1=O (configuration not stated) -0.19%
Fc1ccc(CSc2nnc(-c3ccccn3)o2)cc1 -5.79%
O=C1c2ccccc2CC1Sc1nnc(-c2ccncc2)o1 (configuration not stated) 8.68%
COc1ccc(N=C2SC(C(=O)Nc3ccc(C(=O)O)cc3)CC(=O)N2Cc2cccs2)cc1 (configuration not stated) -11.4%
Cc1ccc(C)c(NC(=O)C2CCN(S(=O)(=O)c3ccc4c(c3)NC(=O)CO4)CC2)c1 -1.93%
COc1ccc(C(=O)CSc2nnc(-c3ccco3)n2C)cc1 7.51%
Cc1ccc(C(=O)CSc2nnc(-c3ccco3)n2C)cc1 11.4%
O=C(OC(C(=O)NCc1ccco1)c1ccc(Cl)cc1)c1cccs1 (configuration not stated) 4.09%
CC(C)(C)NC(=O)C(c1ccc(O)cc1)N(C(=O)CCC(=O)Nc1ccccn1)c1ccc(F)cc1 (configuration not stated) 16.4%
O=C(Nc1ccc2nsnc2c1)N1CCCCCC1 21.1%
CCOC(=O)C1CCN(C(=O)Nc2ccc3nc(C)c(C)nc3c2)CC1 8.59%
CCOC(=O)C1CCN(C(=O)Nc2ccc3nccnc3c2)CC1 -4.96%
Cc1nc2ccc(NC(=O)N3CCCCC3)cc2nc1C 1.22%
CCn1nnnc1NC(=O)c1cc(Cl)c(OC)c(Cl)c1 0.23%
Cc1noc(C(=O)NCC2CCCO2)c1Cl (configuration not stated) 2.96%
COc1ccc(-n2nnc3c(SCC(=O)OCc4ccccc4)ncnc32)cc1 0.84%
C=CCNC(=O)O/N=C/c1csc([N+](=O)[O-])c1 -6.03%
CC(C)(C)c1ccc(C(=O)N/N=C/c2ccc(OCCCF)cc2)cc1 -1.58%
CCOc1ccc(NC2=CC(=O)C(=O)c3ccccc32)cc1 3.36%
CCOc1ccccc1NCN1C(=O)c2ccccc2C1=O -5.06%
O=C(NC(=S)Nc1ccccc1O)c1cccnc1 -2.04%
COc1ccc(NC(=O)c2oc3ccccc3c2C)c(OC)c1 3.61%
COc1ccccc1NC(=O)c1oc2ccccc2c1C -8.43%
Cc1nn(-c2cccc(Cl)c2)nc1C(=O)Nc1cccc(C(=O)NC2CC2)c1 -8.35%
Oc1ccc(N=Nc2ccc3c(c2)OCCO3)c(O)c1 6.46%
Oc1ccc(N=Nc2ccc(Br)cc2)c(O)c1 -5.68%
O=[N+]([O-])c1ccc(N=Nc2ccc(O)cc2O)cc1 27.8%
O=[N+]([O-])c1cccc(N=Nc2ccc(O)cc2O)c1 5.74%
Clc1cccc(CSc2nnc(-c3c[nH]c4ccccc34)o2)c1 -5.82%
Cc1ccc(-c2nc(C#N)c(N3CCCCC3)o2)cc1 -10.2%
CC(=O)N1CCc2ccc(NC(=O)c3c(-c4c(Cl)cccc4Cl)noc3C)cc21 -4.69%
O=[N+]([O-])c1ccc2nc(C3CCCCC3)[nH]c2c1 -11.7%
COc1cccc(C(=O)Nc2ccc3nc(N4CCOCC4)cc(C)c3c2)c1 -4.42%
CN(C)/C=C/C(=O)c1ccc(Br)cc1 -1.28%
O=C(NCCO)C1COc2ccccc2O1 (configuration not stated) -2.17%
O=C(CSc1nnnn1C1CC1)N1CCN(c2ccccc2F)CC1 -1.62%
On1nnc2c3ccccc3c3ccccc3c21 0.98%
O=C(O)C1CCCCN1C(=O)c1ccc(S(=O)(=O)N2CCCCCC2)cc1 (configuration not stated) -3.6%
COc1ccc2c(c1)CCCC(Br)C2=O (configuration not stated) 11.8%
COc1cc2c(cc1OC)C(=O)CCC2 -1.94%
O=C(O)c1cccc2c1C(=O)c1ccc(N3CCN(Cc4ccc5c(c4)OCO5)CC3)cc1S2(=O)=O 1.13%
Cc1cccc2cc(CN(CCCO)C(=O)Nc3ccc(Cl)cc3)c(=O)[nH]c12 13.2%
C/C(=N\NC(=O)c1cc(C2CC2)nc2ccccc12)c1ccc(C)s1 5.05%
Cc1c(N=C2C=CC(=O)c3ccccc32)c(=O)n(-c2ccccc2)n1C 25%
Cc1c(N=c2c(=O)c3ccccc3c2=O)c(=O)n(-c2ccccc2)n1C 23.7%
CCC(C)C1=CC(=Nc2c(C)n(C)n(-c3ccccc3)c2=O)C=C(C(C)CC)C1=O (configuration not stated) 9.76%
CC1=CC(=Nc2c(C)n(C)n(-c3ccccc3)c2=O)C=C(C)C1=O 16.9%
CC(=O)NC1=NN(C(C)=O)C(C)(c2cccs2)S1 (configuration not stated) 2.86%
Cc1cc(=O)oc2cc(NC(=O)c3ccnn3C)ccc12 -5.65%
Cc1ccc(C)c(Cn2nnc3c(=O)[nH]c(C4CCN(S(=O)(=O)c5ccc(S(=O)(=O)NC6CC6)cc5)CC4)nc32)c1 -11.5%
O=C(CN1CCN(S(=O)(=O)c2ccc(Cl)s2)CC1)N1CCOCC1 7.26%
O=C(CN1CCN(S(=O)(=O)c2ccc(Cl)cc2)CC1)NCc1cccs1 0.29%
CC(C)Nc1nc(-c2ccccc2)nnc1-c1ccccc1 -7.57%
O=C(O)/C=C/C(=O)Nc1ccc(SC(F)(F)C(F)(F)C(F)(F)F)cc1 -1.48%
CCN(CC)CCN1C(=O)c2ccccc2NC1c1ccc(F)cc1 (configuration not stated) 1.63%
CCN(CC)CCN1C(=O)c2ccccc2NC1c1ccc(C)cc1 (configuration not stated) 0.09%
